# Assay results published in PubChem BioAssay (NCI).
# Values joined by “and” are separate entries in the source; they are usually repeats but may differ in a detail not shown here. Identical values can stand only once. The panel holds about 79,000 compounds, 15% with a hit somewhere; the sample as a whole holds those more often. Where a structure was tested more than once in an assay, its records may differ in their call. Active and inactive are the calls of the source. Rule as the data show it: active = growth inhibition above about 70%; inactive = the rest.
# Key:
# [1] = NCI Yeast Anticancer Drug Screen. Data for the rad52 strain (AID 147);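 also: 0% = growth of vehicle-treated control cultures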; conditions: S. cerevisiae rad52 mutant growth inhibition, stronger effect = higher value
# Procedure, shortened: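 Screen used a yeast mutant impaired in DNA repair. After compound exposure, growth was measured. Values reflect inhibition compared with vehicle-treated cells.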
# [2] = NCI Yeast Anticancer Drug Screen. Data for the wt1 strain (AID 149);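 also: 0% = growth of vehicle-treated wt1 cultures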; conditions: S. cerevisiae wt1 strain (SPY 50644) growth inhibition, stronger effect = higher value
# Procedure, shortened: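 Vehicle-normalised growth inhibition; strain wt1; compound exposure.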
# [3] = NCI Yeast Anticancer Drug Screen. Data for the rad50EPP+ strain (AID 151);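 also: 0% = growth of vehicle-treated control cultures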; conditions: S. cerevisiae rad50 mutant strain, stronger effect = higher value
# Procedure, shortened: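 Exposing the rad50EPP+ strain to each compound, growth was compared with vehicle-only cultures to give inhibition.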
# [4] = NCI Yeast Anticancer Drug Screen. Data for the mgt1 strain (AID 153); conditions: S. cerevisiae mgt1 mutant growth inhibition, stronger effect = higher value
# Procedure, shortened: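 Genetically defined yeast (mgt1) treated with compound; inhibition of growth expressed against vehicle-treated controls.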
# [5] = NCI Yeast Anticancer Drug Screen. Data for the rad50 strain (AID 155);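 also: 0% = growth of vehicle-only cultures of the same strain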; conditions: S. cerevisiae rad50 strain growth inhibition, stronger effect = higher value
# Procedure, shortened: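 A DNA repair-deficient yeast mutant serves as the test organism; compound-induced growth inhibition is calculated against vehicle-treated cells.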
# [6] = NCI Yeast Anticancer Drug Screen. Data for the mec2-1 strain (AID 157); conditions: S. cerevisiae mec2-1 strain, stronger effect = higher value
# Procedure, shortened: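 Readout is yeast growth inhibition, normalised to vehicle-treated controls, in the mec2-1 strain exposed to compound.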
# [7] = NCI Yeast Anticancer Drug Screen. Data for the rad14 strain (AID 159);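 also: 0% = growth of vehicle-treated control cultures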; conditions: S. cerevisiae rad14 strain growth inhibition, stronger effect = higher value
# Procedure, shortened: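 Vehicle-treated cultures served as the baseline for growth inhibition of a DNA repair-mutant yeast strain exposed to each compound.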
# [8] = NCI Yeast Anticancer Drug Screen. Data for the sgs1 mgt1 strain (AID 161);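 also: 0% = growth of cultures given vehicle only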; conditions: S. cerevisiae sgs1 mgt1 strain, stronger effect = higher value
# Procedure, shortened: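 Growth of a repair-deficient yeast mutant was monitored after compound treatment and expressed as inhibition relative to vehicle-treated cultures.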
# [9] = NCI Yeast Anticancer Drug Screen. Data for the CLN2oe strain (AID 163);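 also: 0% = growth of vehicle-only control cultures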; conditions: S. cerevisiae CLN2oe strain, stronger effect = higher value
# Procedure, shortened: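 Values reflect how much compound exposure reduced yeast growth, referenced to vehicle-exposed cells. Assay organism is a strain with a defined genetic change affecting cell-cycle control.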
# [10] = NCI Yeast Anticancer Drug Screen. Data for the cln2 rad14 strain (AID 165);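 also: 0% = growth equal to vehicle treated cultures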; conditions: S. cerevisiae cln2 rad14 strain, stronger effect = higher value
# Procedure, shortened: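 Relative to vehicle controls, growth inhibition of compound-treated cln2 rad14 yeast was recorded.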
# [11] = NCI Yeast Anticancer Drug Screen. Data for the bub3 strain (AID 167); conditions: S. cerevisiae bub3 mutant strain, stronger effect = higher value
# Procedure, shortened: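 Inhibition values come from growth of compound-treated mutant yeast normalised to vehicle-treated controls.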
# [12] = NCI Yeast Anticancer Drug Screen. Data for the wt2 strain (AID 169);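 also: 0% = growth of vehicle-treated yeast cultures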; conditions: S. cerevisiae wt2 strain growth inhibition, stronger effect = higher value
# Procedure, shortened: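 Values express reduction in yeast growth under compound treatment, referenced to vehicle-treated cells.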
# [13] = NCI Yeast Anticancer Drug Screen. Data for the mlh1 strain (AID 171);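 also: 0% = growth of vehicle-treated control cultures of the same strain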; conditions: S. cerevisiae mlh1 strain growth inhibition, stronger effect = higher value
# Procedure, shortened: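 Steps: expose the defined-mutant yeast strain to compound; expose a parallel culture to vehicle; measure growth; express compound effect as inhibition relative to the vehicle culture.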
# [14] = NCI Yeast Anticancer Drug Screen. Data for the sgs1 strain (AID 173);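 also: 0% = growth of vehicle-only control cultures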; conditions: S. cerevisiae sgs1 mutant, stronger effect = higher value
# Procedure, shortened: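 Treat defined-mutant yeast with compound; measure growth; calculate inhibition relative to vehicle-treated cells.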
# [15] = NCI Yeast Anticancer Drug Screen. Data for the mlh1 rad18 strain (AID 175); conditions: S. cerevisiae mlh1 rad18 strain growth inhibition, stronger effect = higher value
# Procedure, shortened: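 Test agents were incubated with a yeast strain of defined genotype (DNA damage repair defect). Inhibition of growth was derived by comparison with vehicle-exposed cultures.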
# [16] = NCI Yeast Anticancer Drug Screen. Data for the rad18 strain (AID 177); conditions: S. cerevisiae rad18 mutant growth inhibition, stronger effect = higher value
# Procedure, shortened: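 A genetically defined yeast mutant impaired in DNA damage repair was treated with test compounds, then its growth was measured against cultures receiving vehicle alone.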
# [17] = at 5.0 µM (retest, dose inferred, filed as 0.5)
# [18] = at 50.0 µM (retest, dose inferred, filed as 5.0)
smiles,measurement,setting,value
Cc1sc2ccc3ccccc3c2[n+]1C,growth inhibition,[1]; at 1.2 µM,-3% (inactive)
same,growth inhibition,[1]; at 3.7 µM,-14% (inactive)
same,growth inhibition,[1]; at 11.0 µM,-17% (inactive)
same,growth inhibition,[1]; at 33.0 µM,3% (inactive)
same,growth inhibition,[1]; at 100.0 µM,94% (active)
same,growth inhibition,[2]; at 1.2 µM,-21% (inactive)
same,growth inhibition,[2]; at 3.7 µM,-19% (inactive)
same,growth inhibition,[2]; at 11.0 µM,-24% (inactive)
same,growth inhibition,[2]; at 33.0 µM,-8% (inactive)
same,growth inhibition,[2]; at 100.0 µM,94% (active)
same,growth inhibition,[3]; at 1.2 µM,-23% (inactive)
same,growth inhibition,[3]; at 3.7 µM,-10% (inactive)
same,growth inhibition,[3]; at 11.0 µM,-40% (inactive)
same,growth inhibition,[3]; at 33.0 µM,-25% (inactive)
same,growth inhibition,[3]; at 100.0 µM,10% (inactive)
same,growth inhibition,[4]; at 1.2 µM,-9% (inactive)
same,growth inhibition,[4]; at 3.7 µM,-12% (inactive)
same,growth inhibition,[4]; at 11.0 µM,-17% (inactive)
same,growth inhibition,[4]; at 33.0 µM,13% (inactive)
same,growth inhibition,[4]; at 100.0 µM,79% (active)
same,growth inhibition,[5]; at 1.2 µM,7% (inactive)
same,growth inhibition,[5]; at 3.7 µM,27% (inactive)
same,growth inhibition,[5]; [17],44% (inactive) and -15% (inactive)
same,growth inhibition,[5]; at 11.0 µM,12% (inactive)
same,growth inhibition,[5]; at 33.0 µM,15% (inactive)
same,growth inhibition,[5]; [18],77% (active) and -4% (inactive)
same,growth inhibition,[5]; at 50.0 µM,82.6% (active) and 95.2% (active)
same,growth inhibition,[5]; at 100.0 µM,83% (active)
same,growth inhibition,[6]; at 1.2 µM,-31% (inactive)
same,growth inhibition,[6]; at 3.7 µM,-36% (inactive)
same,growth inhibition,[6]; [17],49% (inactive) and -26% (inactive)
same,growth inhibition,[6]; at 11.0 µM,-17% (inactive)
same,growth inhibition,[6]; at 33.0 µM,-11% (inactive)
same,growth inhibition,[6]; [18],61% (inactive) and -2% (inactive)
same,growth inhibition,[6]; at 50.0 µM,85.8% (active) and 91.7% (active)
same,growth inhibition,[6]; at 100.0 µM,93% (active)
same,growth inhibition,[7]; at 1.2 µM,-34% (inactive)
same,growth inhibition,[7]; at 3.7 µM,-22% (inactive)
same,growth inhibition,[7]; at 11.0 µM,-29% (inactive)
same,growth inhibition,[7]; at 33.0 µM,-28% (inactive)
same,growth inhibition,[7]; at 100.0 µM,85% (active)
same,growth inhibition,[8]; [17],-14% (inactive) and -11% (inactive)
same,growth inhibition,[8]; [18],20% (inactive) and 4% (inactive)
same,growth inhibition,[8]; at 50.0 µM,89.2% (active) and 97.3% (active)
same,growth inhibition,[9]; at 1.2 µM,-16% (inactive)
same,growth inhibition,[9]; at 3.7 µM,-64% (inactive)
same,growth inhibition,[9]; at 11.0 µM,-39% (inactive)
same,growth inhibition,[9]; at 33.0 µM,-19% (inactive)
same,growth inhibition,[9]; at 100.0 µM,92% (active)
same,growth inhibition,[10]; [17],47% (inactive) and -10% (inactive)
same,growth inhibition,[10]; [18],32% (inactive) and 15% (inactive)
same,growth inhibition,[10]; at 50.0 µM,87.2% (active) and 77.2% (active)
same,growth inhibition,[11]; at 1.2 µM,-2% (inactive)
same,growth inhibition,[11]; at 3.7 µM,-15% (inactive)
same,growth inhibition,[11]; [17],23% (inactive) and -18% (inactive)
same,growth inhibition,[11]; at 11.0 µM,-28% (inactive)
same,growth inhibition,[11]; at 33.0 µM,14% (inactive)
same,growth inhibition,[11]; [18],44% (inactive) and 36% (inactive)
same,growth inhibition,[11]; at 50.0 µM,86.6% (active) and 89.3% (active)
same,growth inhibition,[11]; at 100.0 µM,96% (active)
same,growth inhibition,[12]; at 1.2 µM,-11% (inactive)
same,growth inhibition,[12]; at 3.7 µM,2% (inactive)
same,growth inhibition,[12]; at 11.0 µM,-12% (inactive)
same,growth inhibition,[12]; at 33.0 µM,8% (inactive)
same,growth inhibition,[12]; at 100.0 µM,94% (active)
same,growth inhibition,[13]; at 1.2 µM,-67% (inactive)
same,growth inhibition,[13]; at 3.7 µM,-62% (inactive)
same,growth inhibition,[13]; at 11.0 µM,-70% (inactive)
same,growth inhibition,[13]; at 33.0 µM,-41% (inactive)
same,growth inhibition,[13]; at 100.0 µM,41% (inactive)
same,growth inhibition,[14]; at 1.2 µM,3% (inactive)
same,growth inhibition,[14]; at 3.7 µM,2% (inactive)
same,growth inhibition,[14]; at 11.0 µM,1% (inactive)
same,growth inhibition,[14]; at 33.0 µM,19% (inactive)
same,growth inhibition,[14]; at 100.0 µM,91% (active)
same,growth inhibition,[15]; [17],32% (inactive) and -17% (inactive)
same,growth inhibition,[15]; [18],46% (inactive) and 8% (inactive)
same,growth inhibition,[15]; at 50.0 µM,86.7% (active) and 96.7% (active)
same,growth inhibition,[16]; at 1.2 µM,0% (inactive)
same,growth inhibition,[16]; at 3.7 µM,4% (inactive)
same,growth inhibition,[16]; at 11.0 µM,2% (inactive)
same,growth inhibition,[16]; at 33.0 µM,-1% (inactive)
same,growth inhibition,[16]; at 100.0 µM,87% (active)
